PubChem BioAssay (NCATS)
Several values for one entry are separate records, joined by “and”; a condition that tells them apart may be missing. Equal values may be shown once. Results filed as inconclusive are left out. Values without a mark were called inactive. Activity calls are given as the source filed them. The call rests on the fitted dose curve; in most records, active means well fitted curve in the direction sought with a large enough effect; inconclusive means small, poorly fitted or top-dose-only effect, or another doubt; inactive means no such curve, though single readings can be large; an effect the other way counts as inactive or inconclusive.

Legend:
[1] = Viability qHTS for spleen associated tyrosine kinase inhibitor (SYKi) naive MV4-11 cells (AID 1963823); further: nearly all actives have a fitted effect of over 40% in size
Outline: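 Read-out: CellTiter-Glo luminescence. Exposure: 72 hr, 37 C, 5% CO2, 95% humidity. Cells: MV4-11 without SYK inhibitor history, 500/well, qHTS format.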

[2] = Viability qHTS for spleen associated tyrosine kinase inhibitor (SYKi) drug resistant MV4-11 cells (AID 1963824); further: nearly all actives have a fitted effect of over 35% in size
Outline: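 SYK-inhibitor-resistant MV4-11 AML cells were seeded at 500 per well onto compound and cultured 72 hours (37 °C, 5% CO2). CellTiter-Glo was then added, and after 10 min at room temperature, luminescence gave viability.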

[3] = Quantitative highthroughput screen to assess conditional lethalithy of NOMO1 cells grown in RPMI1640 with untreated serum (RPMI+s) (AID 1963876); further: nearly all actives have a fitted effect of over 35% in size
Outline: (§1)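 Each medium arm—HPLM with 10% dialyzed FBS, or RPMI1640 with 5 mM glucose and 10% untreated or dialyzed FBS—was screened against an 11-point, 3-fold compound titration for 48 h at 37 °C, with CellTiter-Glo luminescence as endpoint.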

[4] = Quantitative highthroughput screen to assess conditional lethalithy of NOMO1 cells grown in RPMI1640 with dialyzed fetal bovine serum (RPMI+ds) (AID 1963877); further: nearly all actives have a fitted effect of over 30% in size
Outline: as §1

[5] = Quantitative highthroughput screen to assess conditional lethalithy of NOMO1 cells grown in Human Plasma-Like Medium with dialyzed fetal bovine serum (HPLM+ds) (AID 1963878); further: nearly all actives have a fitted effect of over 35% in size
Outline: as §1

[6] = Quantitative highthroughput screen to assess conditional lethalithy of P12 Ichikawa cells grown in Human Plasma-Like Medium with dialyzed fetal bovine serum (HPLM+ds) (AID 1963879); conditions: Potency: viability; further: nearly all actives have a fitted effect of over 35% in size
Outline: as §1

[7] = Quantitative highthroughput screen to assess conditional lethalithy of P12 Ichikawa cells grown in RPMI1640 with dialyzed fetal bovine serum (RPMI+ds) (AID 1963880); conditions: Potency: P12-Ichikawa viability; further: nearly all actives have a fitted effect of over 35% in size
Outline: as §1

[8] = Quantitative highthroughput screen to assess conditional lethalithy of P12 Ichikawa cells grown in RPMI1640 with untreated serum (RPMI+s) (AID 1963881); conditions: Potency: viability; further: nearly all actives have a fitted effect of over 35% in size
Outline: as §1

[9] = Quantitative highthroughput screen to assess conditional lethalithy of SEM cells grown in Human Plasma-Like Medium with dialyzed fetal bovine serum (HPLM+ds) (AID 1963882); further: nearly all actives have a fitted effect of over 35% in size
Outline: as §1

[10] = Quantitative highthroughput screen to assess conditional lethalithy of SEM cells grown in RPMI1640 with unreated serum (RPMI+s) (AID 1963883); further: nearly all actives have a fitted effect of over 35% in size
Outline: as §1

[11] = Quantitative highthroughput screen to assess conditional lethalithy of SEM cells grown in RPMI1640 with dialyzed fetal bovine serum (RPMI+ds) (AID 1963884); further: nearly all actives have a fitted effect of over 35% in size
Outline: as §1

[12] = Cellular viability qHTS for adrenocortical cancer (ACC) cell line SW-13 (AID 1963989); conditions: SW-13 ACC cells viability, CellTiter-Glo, 48 h; activity (max response): stronger effect = lower value; further: nearly all actives have a fitted effect of over 65% in size;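 on activity (max response): cells grown in serum-free medium with ITS supplement; on the % scale 0 is the no-effect control and ±100 the full control effect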
Outline: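 Compound titrations (up to 46 uM final, in DMSO) were applied to SW-13 cells for 48 h at 37C/5% CO2. Reading used CellTiter-Glo after 20 min at room temperature; fitted curves yielded IC50 and efficacy.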

[13] = Cellular viability qHTS for adrenocortical cancer (ACC) cell line NCI-H295R (AID 1963990); further: nearly all actives have a fitted effect of over 60% in size
Outline: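 Readout: CellTiter-Glo luminescence, 20 min RT. Exposure: 48 h, 37C/5% CO2. Cells: NCI-H295R, ITS-DMEM serum-free. Range: up to 46 uM. Analysis: 4PL fit, IC50 plus efficacy.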
Potency means the concentration at half of the fitted maximal effect.

Structure (SMILES) | Potency [1] | Potency [2] | Potency [3] | Potency [4] | Potency [5] | Potency [6] | Potency [7] | Potency [8] | Potency [9] | Potency [10] | Potency [11] | Potency [12] | Potency [13] | activity (max response) [12]
CC(C)[C@H](CO)Nc1nc(Nc2cccc(Cl)c2)c2ncn(C(C)C)c2n1 | 2590 nM (active) | 3320 nM (active) | 2090 nM (active) | 2350 nM (active) | 743 nM (active) | 4180 nM (active) | 5900 nM (active) | 8330 nM (active) | 1320 nM (active) | 372 nM (active) | 418 nM (active) | 22400 nM (active) | 20000 nM (active) | 
CN(C)c1ccc(C(=O)NCCCCCCC(=O)NO)cc1 | 833 nM (active) | 742 nM (active) | 2960 nM (active) | 2350 nM (active) | 2640 nM (active) | 1480 nM (active) | 1180 nM (active) | 1480 nM (active) | 1320 nM (active) | 1320 nM (active) | 1180 nM (active) | 4470 nM (active) | 1410 nM (active) | 
NC(=O)NO | inactive | inactive | 4690 nM (active) | 4180 nM (active) | 2960 nM (active) | 9350 nM (active) | 9350 nM (active) | 16600 nM (active) | 3720 nM (active) | 4180 nM (active) | 4180 nM (active) |  | inactive | 10.6% and 4%
C[C@H]1[C@@H](OC(=O)CCC(=O)O)O[C@@H]2O[C@@]3(C)CC[C@@H]4[C@H](C)CC[C@@H]1[C@@]24OO3 | 934 nM (active) | 1160 nM (active) | 1660 nM (active) | 1320 nM (active) | 2090 nM (active) | 11800 nM (active) | 6620 nM (active) | 5260 nM (active) | 4690 nM (active) | 3720 nM (active) | 4180 nM (active) |  | 17800 nM (active) | 
